Out of some 1,400 compounds screened, about 560 (40%) were called active.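 The calls were made as follows: active = mean inhibition over duplicate tests at 10 µM above 50%; inactive = the rest.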 So high a share suggests a set chosen from earlier hits. The list shows a part of the results.
experiment: ASC/caspase-1 reporter retest in S. cerevisiae at one dose, specificity check for NALP1 project (AID 488857); conditions: S. cerevisiae ASC/Caspase-1, beta-galactosidase luminescence, 24 h; at 10 µM; stronger effect = higher value

SMILES	inhibition
COCCNCCOc1ccc(C(C)(C)c2ccccc2)cc1	52.3% (active)
CC(Cc1ccccc1Sc1ccccc1)N(C)C (centres undefined)	42.8% (inactive)
Cc1ccc(C)c(NC(=S)NCCc2cnc[nH]2)c1	42.5% (inactive)
COc1cc2c(cc1OC)CN(c1ccc([N+](=O)[O-])c(C(F)(F)F)c1)CC2	69% (active)
CC1(C)C[C@H]2C=C(C=O)[C@]3(C=O)C[C@]3(C)[C@H]2C1	81.3% (active)
CNC(=O)Oc1ccc2ncccc2c1	42.4% (inactive)
CCCCCn1c(=O)c(C(=O)Nc2nc3ccccc3[nH]2)c(O)c2ccccc21	36.8% (inactive)
c1ccc2sc(NC3=NCCN3)nc2c1	100% (active)
Cc1cc2ccccn2c1C(C[N+](=O)[O-])c1c(F)cccc1Cl (centres undefined)	52.8% (active)
CCOc1cc(CNCCc2c[nH]c3ccccc23)cc(Cl)c1OCC	43.5% (inactive)
COc1cc(/C=C(/C)[N+](=O)[O-])ccc1OCc1ccccc1Cl	80.2% (active)
Cc1ccc(/C=C2\C(=O)NC(=O)N(CC3CCCO3)C2=O)s1 (centres undefined)	46.5% (inactive)
Nc1ccc(C2(c3ccc(N)cc3)CN3CCC2CC3)cc1	35% (inactive)
CC(C)NS(=O)(=O)c1ccc(OCC(=O)N2CCN(C)CC2)cc1	17.6% (inactive)
N#CCCn1cc(C(=O)NCc2ccccc2)c(-c2ccccc2)n1	39.2% (inactive)
Cc1ccc(S(=O)(=O)NC(CC(=O)N2CCC3(CC2)OCCO3)c2ccco2)cc1 (centres undefined)	31.6% (inactive)
Nc1cc(Cl)c2nonc2c1[N+](=O)[O-]	57.1% (active)
CC1CCCC(C)N1/N=C/c1c[nH]c2ccc(Br)cc12 (centres undefined)	45.3% (inactive)
O=C1/C(=C/c2cc3c(cc2Cl)OCO3)N2CCC1CC2	55% (active)
CCOCCN1CCN(c2nnc3n2-c2ccc(Cl)cc2C(c2ccccc2Cl)=NC3)CC1	30.9% (inactive)

SMILES	inhibition
CC(C)CCn1c(=O)c(C(=O)NCc2ccco2)c(O)c2ccccc21	44.8% (inactive)
CC(Cc1ccccc1)NC(=O)/C=C/c1ccc(Cl)cc1 (centres undefined)	71.7% (active)
CSc1ncc(Cl)c(C(=O)O)n1 (tested in a mixture with another compound)	35.1% (inactive)
O=C(c1ccccc1)C(CN1CCCC1)c1ccccc1 (centres undefined)	25.8% (inactive)
O=C(c1cc2c(s1)-c1ccccc1OC2)N1CCC2(CC1)OCCO2	53.8% (active)
Fc1ccc(C(OCCN2CCCC2)c2ccc(Br)cc2)cc1 (centres undefined)	53.5% (active)
Nc1c2c(nc3sc4c(c13)CCCCC4)CCCC2	91.1% (active)
Clc1ccc2nc3c(c(-c4ccccc4)c2c1)CNCC3	57% (active)
Cc1cccc(N2C(=O)NC(=O)/C(=C/c3ccc([N+](=O)[O-])o3)C2=O)c1	45% (inactive)
O=C1/C(=C/c2cccc([N+](=O)[O-])c2)N2CCC1CC2	51.1% (active)
Cc1ccc(Cn2cc(C=O)c(-c3ccc(C)cc3)n2)cc1	67.5% (active)
CCCCN(Cc1ccccc1)C1CCN(CCc2ccccc2)CC1	52.6% (active)
Nc1c2c(nc3sc4c(c13)CCCC4)CCCCC2	58.4% (active)
Cc1ccc(-c2nc(N3CCOCC3)s[n+]2-c2ccccc2)cc1	61.9% (active)
C[C@H]1C[C@@H](C)C(=O)[C@@H]([C@H](O)CC2CC(=O)NC(=O)C2)C1	98.8% (active)
CN[C@H]1C[C@H]2O[C@@](C)([C@H]1OC)n1c3ccccc3c3c4c(c5c6ccccc6n2c5c31)C(=O)NC4	99.2% (active)
CN1C2CCC1/C(=C/c1ccccn1)C(=O)/C2=C\c1ccccn1	96.9% (active)
CN1CCN(c2ccc(N)c(N3CCN(C)CC3)c2)CC1	31.1% (inactive)
CN1/C(=C\C=C\C2=[N+](C)c3ccc4ccccc4c3C2(C)C)C(C)(C)c2ccccc21	99.7% (active)
